# Experimental data: PubChem BioAssay AID588651 (The Scripps Research Institute Molecular Screening Center, 2011)
# Active and inactive are the calls of the source. Cut-off read from the data, not from the text of the source: active = inhibition above about 65%; inactive = the rest.
# Test system: Antitargets
# Experiment: Fam108b inhibition by ABPP, late-stage follow-up, biochemical, gel-based ABPP, recombinant soluble Fam108b, HTS hits, complex proteome (AID 588651);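 note: Fam108b spiked into mouse brain membrane proteome; tested at 20 µM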
# Details: FP-rhodamine labeling in proteome
row,SMILES,outcome
1,COc1cccc2c1C(=O)c1c(O)c3c(c(O)c1C2=O)C[C@@](O)(C(=O)CO)C[C@@H]3O[C@H]1C[C@H](N)[C@H](O)[C@H](C)O1,inactive
2,Cc1nc2scc(-c3ccccc3)c2c(=O)o1,inactive
3,Cc1cccc(N=Cc2nc(-c3ccccc3Br)oc2O)n1,inactive
4,Cc1cc(C)nc(SCc2ccc(C(=O)NN=Cc3cccc(O)c3O)cc2)n1,active
5,O=C(O)CCCNc1cc(N2CCN(C(=O)c3ccco3)CC2)c2noc3c2c1C(=O)c1ccccc1-3,inactive
6,CC1=CC(=O)c2c(O)ccc(O)c2C1=O,inactive
7,O=C(Nc1ccc(-c2csc(Nc3cccc(C(F)(F)F)c3)n2)cc1)c1cccc(C(F)(F)F)c1,inactive
8,Cc1cc(NN=Cc2c(O)ccc3ccccc23)nc(-c2ccccc2O)n1,inactive
9,O=[N+]([O-])c1ccc(NN=Cc2c[nH]c3ccccc23)c(S(=O)(=O)Nc2ccc(Cl)cc2)c1,inactive
10,Brc1csc(C=NNc2nc3ccccc3s2)c1,inactive
11,COc1ccc2ccccc2c1C(O)c1nccn1C (centres undefined),inactive
12,COc1cccc(C=NNC(=O)c2[nH]c(C)c(C(=O)NN=Cc3cccc(OC)c3O)c2C)c1O,active
13,COc1cc2cc(C(=O)NN=Cc3ccccc3Cl)[nH]c2cc1OC,inactive
14,CSC[C@@H]1NC(=S)N(c2ccc(C)cc2)C1=O,inactive
15,Cn1c2ccccc2c2cc(C=NNC(=O)c3cc(O)ccc3O)ccc21,inactive
16,O=C(O)C1Nc2ccc(Br)cc2C2C=CCC12 (centres undefined),inactive
17,CCOc1cc(/C=C2\C(=O)N(c3nc(-c4ccc(Br)cc4)cs3)N=C2c2ccccc2)ccc1O,active

row,SMILES,outcome
1,O=S(=O)(c1cc(O)ccc1O)c1cccc2c(S(=O)(=O)c3cc(O)ccc3O)cccc12,inactive
2,Clc1ccccc1C(c1ccccc1)(c1ccccc1)n1ccnc1,inactive
3,CCN(CC)S(=O)(=O)c1cc(NC(=O)COC(=O)c2sc3ccccc3c2Cl)ccc1C,inactive
4,CCOC(=O)c1sc(NC(=O)Nc2ccc(Cl)cc2)cc1C,inactive
5,COc1ccc(/C=C2\SC(=S)N(CC(=O)OCC(=O)Nc3cc(Cl)cc(Cl)c3)C2=O)cc1,inactive
6,Oc1ccccc1-c1nc2c3ccccc3c3ccccc3c2[nH]1,inactive
7,COc1cccc(-n2c(SCc3cc(=O)oc4cc(O)c(O)cc34)nc3ccccc3c2=O)c1,inactive
8,CCCCCCCCCCCCCCCC[n+]1ccc(C=NO)cc1,inactive
9,COc1ccc2oc(=O)c(-c3csc(Nc4cccc(O)c4)n3)cc2c1,inactive
10,Cc1ccc(-c2csc3nc(C(C)C)oc(=O)c23)c(C)c1,inactive
11,Cc1ccc(S(=O)(=O)N=C2C=C(Sc3ncn[nH]3)C(=O)c3ccccc32)cc1,inactive
12,O=C(O)c1ccc(S(=O)(=O)/N=C2\C=C(Nc3ccccc3F)C(=O)c3ccccc32)cc1,inactive
13,Oc1ccccc1C1Nc2cccc3cccc(c23)N1,inactive
14,Nc1c(S(=O)(=O)c2cccc(Cl)c2)c2nc3ccccc3nc2n1N=Cc1ccc(O)c(O)c1,inactive
15,Nc1ccc2nc(-c3cccc(-c4nc5ccc(N)cc5[nH]4)c3)[nH]c2c1,inactive
16,O=C(Nc1ccc(-c2csc(Nc3ccccc3)n2)cc1)c1cc([N+](=O)[O-])cc(C(F)(F)F)c1,inactive
17,O=C1C(SCCO)=C(SCCO)C(=O)c2ccccc21,inactive
